From PubChem BioAssay (NCATS)
Results filed as inconclusive are left out. Entries that show only a call come without a potency. Unmarked numbers belong to inactive results. The source made the active and inactive calls. The call rests on the fitted dose curve; in most records, active means well fitted cell-killing curve with a large enough effect; inconclusive means small, poorly fitted or top-dose-only effect, or effect the other way; inactive means no such curve, though single readings can be large or run the other way.

Legend:
[1] = Viability qHTS for spleen associated tyrosine kinase inhibitor (SYKi) naive MV4-11 cells (AID 1963823); conditions: MV4-11 AML viability, CellTiter-Glo luminescence, 72 h; series mostly up to 45 µM; further: nearly all actives have a fitted effect of over 40% in size
In short: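 SYK inhibitor-naive MV4-11 cells, 500 per well, exposed to compounds for 72 hr at 37 C, 5% CO2. Viability read as CellTiter-Glo luminescence after 10 min at room temperature.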

[2] = Viability qHTS for spleen associated tyrosine kinase inhibitor (SYKi) drug resistant MV4-11 cells (AID 1963824); conditions: SYKi-resistant MV4-11 viability, CellTiter-Glo, 72 h; series mostly up to 45 µM; further: nearly all actives have a fitted effect of over 35% in size
In short: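 SYK-inhibitor-resistant MV4-11 AML cells were seeded at 500 per well onto compound and cultured 72 hours (37 °C, 5% CO2). CellTiter-Glo was then added, and after 10 min at room temperature, luminescence gave viability.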
Potency means the concentration at half of the fitted maximal effect.

| SMILES | Potency [1] | Potency [2] | viability (% of control) [1] | viability, % of control [2] |
| --- | --- | --- | --- | --- |
| C=C1C(=O)OC2C1CCC1(C)C(O)CCC(=C)C21 (stereo not given) | 9.2 µM (active) | 4.61 µM (active) | – | – |
| CC1(C)CCC[C@]2(C)[C@H]3CC(=O)O[C@]3(C)CC[C@@H]12 | inactive | inactive | – | – |
| C(#Cc1nc2ncccc2nc1OCCN1CCCC1)c1ccccc1 | 0.651 µM (active) | 1.03 µM (active) | – | – |
| CC1OC(OC2CCC3(C)C(CCC4(C)C3CC=C3C5CC(C)(C)CCC5(C(=O)OC5OC(CO)C(O)C(O)C5O)CCC34C(=O)O)C2(C)C)C(O)C(O)C1O (stereo not given) | inactive | inactive | – | – |
| CC(=O)NCCc1c[nH]c2ccc(O)cc12 | inactive | inactive | – | – |
| CO[C@H]1/C=C/O[C@@]2(C)Oc3c(C)c(O)c4c(O)c(c(/C=N\N5CCN(C6CCCC6)CC5)c(O)c4c3C2=O)NC(=O)/C(C)=C\C=C\[C@H](C)[C@H](O)[C@@H](C)[C@@H](O)[C@@H](C)[C@H](OC(C)=O)[C@@H]1C | 18.6 µM (active) | 11.8 µM (active) | – | – |
| CCS(=O)c1nc(-c2cccc(OCc3ccccc3)c2)cc(C(F)(F)F)n1 (stereo not given) | 2.91 µM (active) | 5.8 µM (active) | – | – |
| Cc1ccccc1NC(=O)Nc1ccc(CC(=O)N(C)[C@@H](CC(C)C)C(=O)NCC[C@H](NC(=O)[C@@H]2CCCN2S(=O)(=O)c2cc(Cl)cc(Cl)c2)C(=O)O)cc1 | inactive | inactive | – | – |
| C[C@@H]1O[C@@H](O[C@H]2[C@H](O)[C@@H](O)[C@H](OC[C@H]3O[C@@H](OC(=O)[C@]45CCC(C)(C)C[C@H]4C4=CCC6[C@@]7(C)C[C@@H](O)[C@H](O)[C@@](C)(CO)C7[C@H](O)C[C@@]6(C)[C@]4(C)CC5)[C@H](O)[C@@H](O)[C@@H]3O)O[C@@H]2CO)[C@H](O)[C@H](O)[C@H]1O (stereo not given in full) | – | – | 86.1% [at 9.25 µM] | 79.5% [at 9.25 µM] |
| C=C1[C@@H](C2=CC(=O)OC2)CC[C@@]2(O)[C@@H]1CC1[C@H]2CC[C@@H]2C[C@@H](O[C@H]3O[C@@H](C)[C@@H](O[C@@H]4O[C@H](CO[C@@H]5O[C@H](CO)[C@@H](O)[C@H](O)[C@H]5O)[C@@H](O)[C@H](O)[C@H]4O)[C@H](OC)[C@H]3O)CC[C@]12C (stereo not given in full) | 2.19 µM (active) | 1.55 µM (active) | – | – |
| COC1CC(=O)C23C(=O)NC(CC(C)C)C2C(C)C(C)=CC3/C=C(\C)CCC(O)C1O (stereo not given) | 1.42 µM (active) | 1.78 µM (active) | – | – |
| COc1ccc2[nH]c3c(-c4cccc5ccccc45)nccc3c2c1 | 0.651 µM (active) | 0.82 µM (active) | – | – |
| COc1cc(N2CCC(O)CC2)ccc1Nc1nc(Nc2ccccc2S(=O)(=O)C(C)C)c2[nH]cnc2n1 | 1.3 µM (active) | 2.06 µM (active) | – | – |
| CC(C)C(O)(CO)CCO[C@@H]1O[C@H](CO[C@H]2OC[C@](O)(CO)[C@H]2O)[C@@H](O)[C@H](O)[C@H]1O (stereo not given in full) | inactive | inactive | – | – |
| CC1(C)CC[C@]2(C(=O)O)CC[C@]3(C)C(=CCC4[C@@]5(C)CC[C@H](O[C@@H]6O[C@H](C(=O)O)[C@@H](O)[C@H](O)[C@H]6O)C(C)(CO)C5CC[C@]43C)C2C1 (stereo not given in full) | inactive | inactive | – | – |
| CC(=O)c1c(C)cc(O[C@@H]2O[C@H](CO)[C@@H](O)[C@H](O)[C@H]2O)cc1O | inactive | inactive | – | – |
| COc1cc(C)c(C(=O)NC2C(C)OC(OC3CCC(C)C4C3C=C(C)C3/C(C)=C\CC/C(C)=C/C5(C)C=C(C(=O)O)C(C)CC56OC(=O)/C(=C(\O)C34C)C6=O)C(O)C2(C)O)c(O)c1 (stereo not given) | – | – | 82.6% [at 9.25 µM] | 77% [at 9.25 µM] |
| CCCc1cc(C)[nH]c(=O)c1CNC(=O)c1cc(-c2ccnc(N3CCN(C)CC3)c2)cc2c1cnn2C(C)C | 14.8 µM (active) | 11.8 µM (active) | – | – |
| COc1cc(Br)c(Nc2nc(-c3c(C)nc4ncccn34)cs2)c(Br)c1 | 1.16 µM (active) | 1.16 µM (active) | – | – |
| C=C(C)C1CC2(CO)C(=CC1=O)CCC(O)C2C (stereo not given) | inactive | inactive | – | – |
| Fc1ccc(N2CCCCC2)c(NC(=S)c2ccncc2)c1 | 11.6 µM (active) | 9.2 µM (active) | – | – |
| C=C(C)C(=O)O[C@H]1[C@H]2C(=C)C(=O)O[C@@H]2/C=C(\CO)CC/C=C(/C=O)[C@@H]1O | 10.1 µM (active) | 9.04 µM (active) | – | – |
| CC(=O)OC/C(=C/C(=O)O)CC[C@@H]1C(C)=CC(=O)[C@@H]2C(C)(C)CCC[C@@]12C | inactive | inactive | – | – |
| NC(=O)[C@H](O[C@@H]1O[C@H](CO)[C@@H](O)[C@H](O)[C@H]1O)c1ccccc1 | inactive | inactive | – | – |
| CC[C@H]1OC(=O)[C@H](C)C(=O)[C@H](C)[C@@H](OC2O[C@H](C)C[C@H](N(C)C)[C@H]2O)[C@@H](C)C[C@@H](C)C(=O)/C=C/[C@]1(C)O (stereo not given in full) | inactive | inactive | – | – |
| Cc1ccc(NS(=O)(=O)c2cc3c(cc2N[C@H](C)CO)NC(=O)CC3)cc1C | 20.6 µM (active) | 14.6 µM (active) | – | – |
| COc1cc(C(=O)OC[C@H]2O[C@H](O[C@@]3(CO)O[C@@H](CO)[C@H](O)[C@H]3O)[C@H](O)[C@@H](O)[C@@H]2O)ccc1O | inactive | inactive | – | – |
| C/C=C/C=C/C=C/C(=O)O[C@@H]1C=C(CO)C(O)(C(=O)O)[C@@]2(C)CCCC(C)(C)[C@H]12 (stereo not given in full) | inactive | inactive | – | – |

| SMILES | Potency [1] | Potency [2] | viability (% of control) [1] | viability, % of control [2] |
| --- | --- | --- | --- | --- |
| O=C1O[C@H](C(O)CO)C(=O)C1=O (stereo not given in full) | inactive | inactive | – | – |
| CC(=O)C1=C(C)N(c2cccc(C(F)(F)F)c2)C(=O)N[C@H]1c1ccc(C#N)nc1 | – | – | 83.3% [at 9.25 µM] | 87% [at 9.25 µM] |
| C[C@@H]1CC[C@@]2(OC1)O[C@H]1C[C@H]3[C@@H]4CC=C5C[C@@H](O)CC[C@]5(C)[C@H]4CC[C@]3(C)[C@H]1[C@@H]2C | inactive | inactive | – | – |
| CC(C)[C@@](O)(c1ccc2cc(OC(F)F)c(OC(F)F)cc2c1)c1cn[nH]n1 | 18.4 µM (active) | 20.6 µM (active) | – | – |
| CC(=O)O[C@H]1[C@H](OC(=O)C(C)C)[C@]2(C)OC3(CC[C@]2(C)[C@H]2CCC[C@]4(CO4)[C@]12C)COC(=O)C3 (stereo not given in full) | inactive | inactive | – | – |
| CNC(=S)NS(=O)(=O)c1cc(CCNC(=O)c2cc(Cl)ccc2OC)ccc1OC | inactive | inactive | – | – |
| CC[C@@H]1C[C@]1(NC(=O)[C@@H]1C[C@@H]2CN1C(=O)[C@H](C(C)(C)C)NC(=O)OCC(C)(C)CCCCc1cccc3c1CN(C3)C(=O)O2)C(=O)NS(=O)(=O)C1CC1 | 20.6 µM (active) | 18.4 µM (active) | – | – |
| COc1cc(C[C@H]2COC(=O)[C@@H]2Cc2ccc(O)c(OC)c2)ccc1O | inactive | inactive | – | – |
| COc1ccc(CN2CCN(CCCSc3cc(C(C)(C)C)c(O)c(C(C)(C)C)c3)CC2)c(OC)c1OC | 3.48 µM (active) | 3.48 µM (active) | – | – |
| COC(=O)C1=COC(O[C@@H]2O[C@H](COC(=O)/C=C/c3ccc(O)cc3)[C@@H](O)[C@H](O)[C@H]2O)C2C(CO)=CCC12 (stereo not given in full) | inactive | inactive | – | – |
| CC(C)(O)C1CCC2(C)C3C(O)C4C(C13)C42CO (stereo not given) | inactive | inactive | – | – |
| C[C@@H]1C(=O)O[C@H]2[C@H](O)C34[C@H]5C[C@@H](C(C)(C)C)C36[C@@H](OC(=O)[C@@H]6O)O[C@@]4(C(=O)O5)[C@@]12O (stereo not given in full) | inactive | inactive | – | – |
| C=CC(C)(C)C12Nc3c(ccc4c3OC(C)(C)C=C4)C1(O)CC1C(=O)N3CCCC3C(=O)N12 (stereo not given) | inactive | 4.47 µM (active) | – | – |
| CN(C)c1cc2c(Nc3ccc4c(cnn4Cc4ccccc4)c3)ncnc2cn1 | 8.2 µM (active) | 9.2 µM (active) | – | – |
| C=C(CCO)C(=O)OCC1OCC(OC(=O)C(=C)CCO[C@@H]2O[C@H](CO)[C@@H](O)[C@H](O)[C@H]2O)C(O)C1O (stereo not given in full) | inactive | inactive | – | – |
| O=C(c1c(F)ccc(NS(=O)(=O)N2CC[C@@H](F)C2)c1F)c1c[nH]c2ncc(-c3cnc(C4CC4)nc3)cc12 | 6.51 µM (active) | 8.2 µM (active) | – | – |
| CC1OC(OCC2OC(OC3CCC4(C)C(CCC5(C)C4CC=C4C6CC(C)(C)CCC6(C(=O)OC6OC(CO)C(O)C(O)C6O)CCC45C)C3(C)CO)C(O)C(O)C2O)C(O)C(O)C1O (stereo not given) | – | – | 79.6% [at 9.25 µM] | 96.2% [at 9.25 µM] |
| CC12CC34CC(O)C5C(CO)(CO)CC(=O)CC5(C)C3CC1C2C4 (stereo not given) | inactive | inactive | – | – |
| CCOc1cc(CNC2CCCC2)cc(Cl)c1OCc1ccc(Cl)cc1 | 4.61 µM (active) | 5.8 µM (active) | – | – |
| COc1c(O[C@@H]2O[C@H](CO)[C@@H](O)[C@H](O)[C@H]2O)c(CCC(=O)O)cc2ccoc12 | inactive | inactive | – | – |
| C=C1C(=O)O[C@@H]2/C=C(\CO)CC/C=C(/C=O)C[C@H](O)[C@@H]12 | 4.11 µM (active) | 3.26 µM (active) | – | – |
| CC1(C)COC(=O)[C@@H]1O[C@@H]1O[C@H](CO)[C@@H](O)[C@H](O)[C@H]1O | inactive | inactive | – | – |
| C[N+]1(C)[C@@H]2CC[C@H]1CC(OC(=O)C(O)c1ccccc1)C2 (stereo not given in full) | inactive | inactive | – | – |
| CC(=O)OC1C(O)CC(O[C@@H]2O[C@H](CO)[C@@H](O)[C@H](O)[C@H]2O)C2CCC3C(=O)OC(c4ccoc4)CC3(C)C21 (stereo not given in full) | inactive | inactive | – | – |
| COc1cccc(CN(C(=O)CC(C)(C)C)[C@H]2C[C@H](C(=O)N3CCNCC3)N(Cc3ccc4c(c3)OCO4)C2)c1 | 18.4 µM (active) | 16.4 µM (active) | – | – |
| CCC(C)C(=O)OC1CC(O)C23C4OCC5(C(O)CC2C1(C)C(O)O4)C3C(=O)CC1(C)C(c2ccoc2)CC2OC215 (stereo not given) | 0.893 µM (active) | 0.563 µM (active) | – | – |
| CC(=O)c1c(O)cc2cccc3c2c1CC(C)(O)O3 (stereo not given) | inactive | inactive | – | – |
